Assay results as given in PubChem BioAssay AID1159580 (chemical genetic matrix, 2015).
About 2,000 (36%) of roughly 5,500 compounds were called active. Inconclusive results (about 18%) are left out. No stated cut-off is given here; in the data, active means normalized growth mostly below about 0.91 (no sharp cut-off); inconclusive means no clear call, values can overlap the other calls; inactive means mostly above about 0.92. Some of the results follow.

Assay: chemical genetic growth profiling, strain panel (AID 1159580);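 further: tested at 20 µM; growth read once vehicle control cultures reached saturation at 30 °C; 1 = growth at the plate median or of vehicle wells; lower values mean less growth of the strain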
Conditions: growth OD

Measured: normalized growth

CC(=O)N[C@@H](CS)C(=O)O
inactive: S. cerevisiae deletion strains, locus YAL013W, strain DEP1, hits give low values 1 | S. cerevisiae deletion strains, locus YAL021C, strain ccr4, hits give low values 1.02 | S. cerevisiae deletion strains, locus YAL026C, strain drs2, hits give low values 1 | S. cerevisiae deletion strains, locus YAL030W, strain snc1, hits give low values 0.995 | S. cerevisiae deletion strains, locus YBL061C, strain skt5, hits give low values 1.01 | S. cerevisiae deletion strains, locus YBR009C, strain hhf1, hits give low values 1 | S. cerevisiae deletion strains, locus YBR021W, strain FUR4, hits give low values 0.989 | S. cerevisiae deletion strains, locus YBR023C, strain chs3, hits give low values 0.994 | S. cerevisiae deletion strains, locus YBR171W, strain sec66, hits give low values 0.991 | S. cerevisiae deletion strains, locus YBR229C, strain ROT2, hits give low values 1.01 | S. cerevisiae deletion strains, locus YBR231C, strain swc5, hits give low values 1.01 | S. cerevisiae deletion strains, locus YBR279W, strain paf1, hits give low values 1.01 | S. cerevisiae deletion strains, locus YCL011C, strain gbp2, hits give low values 0.997 | S. cerevisiae deletion strains, locus YCL016C, strain dcc1, hits give low values 0.998 | S. cerevisiae deletion strains, locus YCL029C, strain bik1, hits give low values 1.03 | S. cerevisiae deletion strains, locus YCL061C, strain MRC1, hits give low values 0.995 | S. cerevisiae deletion strains, locus YCL069W, strain vba3, hits give low values 1.01 | S. cerevisiae deletion strains, locus YCR088W, strain abp1, hits give low values 1 | S. cerevisiae deletion strains, locus YDL005C, strain med2, hits give low values 0.992 | S. cerevisiae deletion strains, locus YDL035C, strain GPR1, hits give low values 1 | S. cerevisiae deletion strains, locus YDL040C, strain nat1, hits give low values 1.01 | S. cerevisiae deletion strains, locus YDL074C, strain BRE1, hits give low values 1.01 | S. cerevisiae deletion strains, locus YDL101C, strain DUN1, hits give low values 1.01 | S. cerevisiae deletion strains, locus YDL134C, strain PPH21, hits give low values 0.997 | S. cerevisiae deletion strains, locus YDL185W, strain tfp1, hits give low values 1.02 | S. cerevisiae deletion strains, locus YDL192W, strain arf1, hits give low values 1.01 | S. cerevisiae deletion strains, locus YDR001C, strain nth1, hits give low values 0.997 | S. cerevisiae deletion strains, locus YDR069C, strain doa4, hits give low values 1.01 | S. cerevisiae deletion strains, locus YDR101C, strain arx1, hits give low values 1.01 | S. cerevisiae deletion strains, locus YDR137W, strain rgp1, hits give low values 1.02 | S. cerevisiae deletion strains, locus YDR159W, strain sac3, hits give low values 1.01 | S. cerevisiae deletion strains, locus YDR162C, strain NBP2, hits give low values 1.02 | S. cerevisiae deletion strains, locus YDR195W, strain ref2 0.985 | S. cerevisiae deletion strains, locus YDR297W, strain sur2, hits give low values 0.99 | S. cerevisiae deletion strains, locus YDR318W, strain mcm21, hits give low values 1.02 | S. cerevisiae deletion strains, locus YDR334W, strain swr1, hits give low values 1 | S. cerevisiae deletion strains, locus YDR335W, strain msn5, hits give low values 1.01 | S. cerevisiae deletion strains, locus YDR388W, hits give low values 1.02 | S. cerevisiae deletion strains, locus YDR392W, strain spt3, hits give low values 1.02 | S. cerevisiae deletion strains, locus YDR502C, strain sam2, hits give low values 1.01 | S. cerevisiae deletion strains, locus YEL003W, strain gim4, hits give low values 1.01 | S. cerevisiae deletion strains, locus YEL037C, strain rad23, hits give low values 1 | S. cerevisiae deletion strains, locus YEL061C, strain CIN8 (second series), hits give low values 0.988 | S. cerevisiae deletion strains, locus YEL061C, strain CIN8, hits give low values 1.01 | S. cerevisiae deletion strains, locus YER015W, strain faa2, hits give low values 1 | S. cerevisiae deletion strains, locus YER016W, strain bim1, hits give low values 0.995 | S. cerevisiae deletion strains, locus YER110C, hits give low values 1.03 | S. cerevisiae deletion strains, locus YER111C, strain swi4, hits give low values 0.989 | S. cerevisiae deletion strains, locus YER155C, strain BEM2 (second series), hits give low values 1.01 | S. cerevisiae deletion strains, locus YER155C, strain BEM2, hits give low values 1.01 | S. cerevisiae deletion strains, locus YER167W, strain BCK2, hits give low values 1.01 | S. cerevisiae deletion strains, locus YFR010W, strain ubp6, hits give low values 0.983 | S. cerevisiae deletion strains, locus YGL078C, strain dbp3, hits give low values 1.01 | S. cerevisiae deletion strains, locus YGL086W, strain mad1, hits give low values 1.01 | S. cerevisiae deletion strains, locus YGL167C, strain pmr1, hits give low values 0.995 | S. cerevisiae deletion strains, locus YGL173C, strain kem1, hits give low values 1 | S. cerevisiae deletion strains, locus YGL227W, strain vid30, hits give low values 1 | S. cerevisiae deletion strains, locus YGL240W, strain doc1, hits give low values 0.964 | S. cerevisiae deletion strains, locus YGL248W, strain PDE1, hits give low values 1.02 | S. cerevisiae deletion strains, locus YGL253W, strain hxk2, hits give low values 1.02 | S. cerevisiae deletion strains, locus YGR135W, strain pre9, hits give low values 1.02 | S. cerevisiae deletion strains, locus YGR252W, strain gcn5, hits give low values 0.999 | S. cerevisiae deletion strains, locus YHR013C, strain ard1, hits give low values 1.02 | S. cerevisiae deletion strains, locus YHR027C, strain rpn1, hits give low values 1.01 | S. cerevisiae deletion strains, locus YHR030C, strain SLT2, hits give low values 1.01 | S. cerevisiae deletion strains, locus YHR079C, strain IRE1 (second series), hits give low values 1.03 | S. cerevisiae deletion strains, locus YHR094C, strain hxt1, hits give low values 1.01 | S. cerevisiae deletion strains, locus YHR129C, strain ARP1, hits give low values 1.01 | S. cerevisiae deletion strains, locus YHR142W, strain chs7, hits give low values 1.02 | S. cerevisiae deletion strains, locus YHR200W, strain rpn10, hits give low values 1.02 | S. cerevisiae deletion strains, locus YIL066C, strain RNR3, hits give low values 1.02 | S. cerevisiae deletion strains, locus YIL073C, strain SPO22, hits give low values 1.07 | S. cerevisiae deletion strains, locus YIL125W, strain kgd1, hits give low values 1.02 | S. cerevisiae deletion strains, locus YIR030C, strain dcg1, hits give low values 1.01 | S. cerevisiae deletion strains, locus YJL092W, strain hpr5, hits give low values 1.02 | S. cerevisiae deletion strains, locus YJL095W, strain BCK1 (second series), hits give low values 1.01 | S. cerevisiae deletion strains, locus YJL095W, strain BCK1, hits give low values 1.01 | S. cerevisiae deletion strains, locus YJL115W, strain asf1, hits give low values 0.991 | S. cerevisiae deletion strains, locus YJL129C, strain trk1, hits give low values 1 | S. cerevisiae deletion strains, locus YJL134W, strain LCB3, hits give low values 1.01 | S. cerevisiae deletion strains, locus YJL154C, strain vps35, hits give low values 1.01 | S. cerevisiae deletion strains, locus YJL164C, strain tpk1, hits give low values 1 | S. cerevisiae deletion strains, locus YJL166W, strain qcr8, hits give low values 0.985 | S. cerevisiae deletion strains, locus YJL168C, strain set2, hits give low values 1.01 | S. cerevisiae deletion strains, locus YJL187C, strain SWE1 (second series), hits give low values 1.03 | S. cerevisiae deletion strains, locus YJR043C, strain POL32, hits give low values 1 | S. cerevisiae deletion strains, locus YKL009W, strain mrt4, hits give low values 1.04 | S. cerevisiae deletion strains, locus YKL068W, hits give low values 1.01 | S. cerevisiae deletion strains, locus YKL085W, strain MDH1 (second series), hits give low values 1 | S. cerevisiae deletion strains, locus YKL085W, strain MDH1, hits give low values 1 | S. cerevisiae deletion strains, locus YKL160W, strain elf1, hits give low values 0.998 | S. cerevisiae deletion strains, locus YKR001C, strain vps1, hits give low values 1.01 | S. cerevisiae deletion strains, locus YKR026C, strain gcn3, hits give low values 0.991 | S. cerevisiae deletion strains, locus YKR091W, strain srl3, hits give low values 1.01 | S. cerevisiae deletion strains, locus YLL001W, strain dnm1, hits give low values 0.994 | S. cerevisiae deletion strains, locus YLL026W, hits give low values 1.01 | S. cerevisiae deletion strains, locus YLL041C, strain sdh2, hits give low values 1.01 | S. cerevisiae deletion strains, locus YLR027C, strain aat2, hits give low values 1.01 | S. cerevisiae deletion strains, locus YLR039C, strain RIC1, hits give low values 1.02 | S. cerevisiae deletion strains, locus YLR058C, strain SHM2, hits give low values 1.02 | S. cerevisiae deletion strains, locus YLR102C, strain apc9, hits give low values 1.02 | S. cerevisiae deletion strains, locus YLR221C, strain rsa3, hits give low values 1 | S. cerevisiae deletion strains, locus YLR258W, strain gsy2, hits give low values 1.01 | S. cerevisiae deletion strains, locus YLR262C, strain YPT6 (second series), hits give low values 1 | S. cerevisiae deletion strains, locus YLR262C, strain YPT6, hits give low values 1.08 | S. cerevisiae deletion strains, locus YLR268W, strain sec22, hits give low values 1.02 | S. cerevisiae deletion strains, locus YLR320W, strain mms22, hits give low values 1.01 | S. cerevisiae deletion strains, locus YLR330W, strain CHS5, hits give low values 1.01 | S. cerevisiae deletion strains, locus YLR342W, strain FKS1 (second series), hits give low values 0.995 | S. cerevisiae deletion strains, locus YLR342W, strain FKS1, hits give low values 1.01 | S. cerevisiae deletion strains, locus YLR357W, strain rsc2, hits give low values 0.989 | S. cerevisiae deletion strains, locus YLR370C, strain arc18, hits give low values 1.01 | S. cerevisiae deletion strains, locus YLR371W, strain rom2, hits give low values 1.03 | S. cerevisiae deletion strains, locus YLR384C, strain iki3, hits give low values 1.01 | S. cerevisiae deletion strains, locus YLR418C, strain cdc73, hits give low values 1.05 | S. cerevisiae deletion strains, locus YML016C, strain PPZ1, hits give low values 1.01 | S. cerevisiae deletion strains, locus YML032C, strain rad52, hits give low values 1.01 | S. cerevisiae deletion strains, locus YML120C, strain ndi1, hits give low values 0.999 | S. cerevisiae deletion strains, locus YML124C, strain tub3, hits give low values 1.04 | S. cerevisiae deletion strains, locus YMR058W, strain fet3, hits give low values 0.998 | S. cerevisiae deletion strains, locus YMR078C, strain ctf18, hits give low values 1.03 | S. cerevisiae deletion strains, locus YMR125W, strain sto1, hits give low values 1.01 | S. cerevisiae deletion strains, locus YMR129W, hits give low values 0.984 | S. cerevisiae deletion strains, locus YMR205C, strain PFK2, hits give low values 0.995 | S. cerevisiae deletion strains, locus YMR223W, strain ubp8, hits give low values 1.02 | S. cerevisiae deletion strains, locus YMR231W, strain pep5, hits give low values 1 | S. cerevisiae deletion strains, locus YMR263W, strain SAP30, hits give low values 1.01 | S. cerevisiae deletion strains, locus YMR307W, strain GAS1, hits give low values 1.04 | S. cerevisiae deletion strains, locus YNL067W, strain RPL9B, hits give low values 1.03 | S. cerevisiae deletion strains, locus YNL071W, strain lat1, hits give low values 1.02 | S. cerevisiae deletion strains, locus YNL128W, strain TEP1, hits give low values 1.03 | S. cerevisiae deletion strains, locus YNL153C, strain GIM3, hits give low values 1.02 | S. cerevisiae deletion strains, locus YNL209W, strain ssb2, hits give low values 1 | S. cerevisiae deletion strains, locus YNL233W, strain BNI4, hits give low values 1.01 | S. cerevisiae deletion strains, locus YNL248C, strain rpa49, hits give low values 1.08 | S. cerevisiae deletion strains, locus YNL250W, strain rad50, hits give low values 1.01 | S. cerevisiae deletion strains, locus YNL271C, strain bni1, hits give low values 1.03 | S. cerevisiae deletion strains, locus YNL298W, strain CLA4, hits give low values 1.02 | S. cerevisiae deletion strains, locus YNL307C, strain MCK1, hits give low values 1.02 | S. cerevisiae deletion strains, locus YNL322C, strain KRE1 (second series), hits give low values 0.999 | S. cerevisiae deletion strains, locus YNR049C, strain mso1, hits give low values 1 | S. cerevisiae deletion strains, locus YNR052C, strain pop2, hits give low values 1.03 | S. cerevisiae deletion strains, locus YOL006C, strain TOP1, hits give low values 0.995 | S. cerevisiae deletion strains, locus YOL012C, strain htz1 0.978 | S. cerevisiae deletion strains, locus YOL147C, strain pex11, hits give low values 1.02 | S. cerevisiae deletion strains, locus YOR001W, strain rrp6, hits give low values 1.02 | S. cerevisiae deletion strains, locus YOR061W, strain CKA2, hits give low values 1.02 | S. cerevisiae deletion strains, locus YOR069W, strain VPS5, hits give low values 1.01 | S. cerevisiae deletion strains, locus YOR070C, strain gyp1, hits give low values 1 | S. cerevisiae deletion strains, locus YOR080W, strain dia2, hits give low values 0.984 | S. cerevisiae deletion strains, locus YOR083W, strain WHI5, hits give low values 1 | S. cerevisiae deletion strains, locus YOR106W, strain vam3, hits give low values 1.02 | S. cerevisiae deletion strains, locus YOR136W, strain idh2, hits give low values 1.03 | S. cerevisiae deletion strains, locus YOR144C, strain elg1, hits give low values 1.03 | S. cerevisiae deletion strains, locus YOR184W, strain ser1, hits give low values 1.01 | S. cerevisiae deletion strains, locus YOR265W, strain rbl2, hits give low values 1 | S. cerevisiae deletion strains, locus YOR270C, strain vph1, hits give low values 1.04 | S. cerevisiae deletion strains, locus YOR290C, strain snf2, hits give low values 0.994 | S. cerevisiae deletion strains, locus YOR316C, strain cot1, hits give low values 1.02 | S. cerevisiae deletion strains, locus YPL051W, strain arl3, hits give low values 1.01 | S. cerevisiae deletion strains, locus YPL078C, strain atp4, hits give low values 0.992 | S. cerevisiae deletion strains, locus YPL106C, strain sse1, hits give low values 0.988 | S. cerevisiae deletion strains, locus YPL240C, strain hsp82, hits give low values 0.999 | S. cerevisiae deletion strains, locus YPR119W, strain clb2, hits give low values 1.02 | S. cerevisiae deletion strains, locus YPR141C, strain kar3, hits give low values 1.03 | S. cerevisiae deletion strains, locus YPR163C, strain tif3, hits give low values 1.03 | S. cerevisiae deletion strains, locus YPR167C, strain met16, hits give low values 1.06 | S. cerevisiae deletion strains, strain wtn01, hits give low values 1.01 | S. cerevisiae strains, strain wild type, hits give low values 1.01
